Experimental data published in PubChem BioAssay AID623901 (Broad Institute, 2012).
Hit rate of the full screen: of about 340,000 compounds, about 470 (0.14%) were called active.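 Rule for the calls: active = mean activation of 30% or more, with every replicate also reaching 30%; inconclusive = mean activation of 30% or more but some replicate falls short; inactive = the rest.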 Only a selection was taken, and actives are over-represented in it overall.

assay: miR-122 suppressors via Renilla sensor increase, primary screen, cell-based, Huh7 psiCHECK-miR122, Renilla luciferase, single point (AID 623901); details: 48 h, at 12.5 µM, hits give high values;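 note: 0% = median of neutral control wells and 100% = median of positive control wells; higher luciferase signal means stronger suppression of miR-122 activity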

With `C[C@@H]1CN([C@H](C)CO)S(=O)(=O)c2ccc(C#CCN(C)C)cc2O[C@@H]1CN(C)C(=O)CN(C)C` as the compound, how does the activation read?
The activation was 5.44% (inactive).

For `COc1ccccc1-c1cnc2c(c1)C(=O)N([C@H](C)CO)C[C@H](C)[C@H](CN(C)C(=O)CN(C)C)O2`, which activation is on record?
The activation was -1.92% (inactive).

Which activation does the source give for `C/C=C/c1ccc2c(c1)O[C@H](CN(C)Cc1ccccc1)[C@H](C)CN([C@@H](C)CO)S2(=O)=O` here?
Its activation is -0.63% (inactive).

With `CCCNC(=O)N(C)C[C@@H]1Oc2ncc(C#Cc3ccccc3F)cc2C(=O)N([C@@H](C)CO)C[C@H]1C` as the compound, how does the activation read?
Its activation is 13.1% (inactive).

With `C[C@@H]1CN([C@H](C)CO)C(=O)c2cc(-c3ccncc3)cnc2O[C@@H]1CN(C)C(=O)Cc1cccnc1` as the compound, how does the activation read?
The activation was -6.69% (inactive).

With `CCC(=O)Nc1ccc2c(c1)OC[C@H](C)N(Cc1ccccc1F)C[C@H](C)[C@@H](OC)CN(C)C2=O` as the compound, how does the activation read?
Its activation is 3.89% (inactive).

With `CC(C)CNS(=O)(=O)c1ccc(OCC(=O)Nc2ccc3c(c2)OCO3)c(Cl)c1` as the compound, how does the activation read?
Its activation is -303% (inactive).

Which activation does the source give for `Cn1cnc(CCNC(=O)C[C@@H]2CC[C@@H]3[C@H](COC[C@@H](O)CN3C(=O)Nc3ccccc3)O2)c1` here?
The activation was 4.36% (inactive).

For `CN1C[C@@H]2[C@H](c3ccccc31)[C@@H](CO)N2C(=O)Nc1ccccc1`, which activation is on record?
The activation was 41.7% (active).

With `C[C@H]1CN([C@@H](C)CO)C(=O)c2cc(C3=CCCCC3)cnc2O[C@@H]1CN(C)C(=O)c1ccc(F)cc1` as the compound, how does the activation read?
Its activation is -3.28% (inactive).

With `C[C@H](CO)N1C[C@H](C)[C@@H](CN(C)C(=O)C2CCOCC2)Oc2cc(-c3ccc(C(=O)N(C)C)cc3)ccc2S1(=O)=O` as the compound, how does the activation read?
Its activation is -12.2% (inactive).

For `Cc1cc(C)cc(NS(=O)(=O)c2ccc(F)cc2)c1`, which activation is on record?
Its activation is -117% (inactive).

Which activation does the source give for `C/C=C/c1ccc2c(c1)O[C@H](CN(C)C(=O)Nc1ccc(OC)cc1)[C@@H](C)CN([C@H](C)CO)S2(=O)=O` here?
The activation was -21.8% (inactive).

For `C[C@@H]1CN([C@H](C)CO)C(=O)c2cc(-c3cccc(F)c3)cnc2O[C@H]1CN(C)C(=O)Nc1ccccc1F`, which activation is on record?
Its activation is -3.89% (inactive).

Which activation does the source give for `CCC(=O)Nc1ccc2c(c1)OC[C@H](C)N(C(=O)c1ccccc1F)C[C@@H](C)[C@H](OC)CN(C)C2=O` here?
The activation was -3.57% (inactive).

Which activation does the source give for `COCC#Cc1cnc2c(c1)C(=O)N([C@@H](C)CO)C[C@@H](C)[C@@H](CN(C)C(=O)Nc1ccc(OC)cc1)O2` here?
Its activation is -2.9% (inactive).

With `C[C@@H]1CN([C@@H](C)CO)S(=O)(=O)c2ccc(C#Cc3ccccc3)cc2O[C@@H]1CN(C)C(=O)Nc1ccccc1` as the compound, how does the activation read?
The activation was -3.74% (inactive).

For `C[C@H](CO)N1C[C@H](C)[C@@H](CN(C)CC2CCOCC2)Oc2ncc(C#Cc3ccc(F)cc3)cc2C1=O`, which activation is on record?
Its activation is 4.08% (inactive).

With `C[C@H](CO)N1C[C@H](C)[C@@H](CN(C)Cc2cncnc2)Oc2cc(-c3ccccc3)ccc2S1(=O)=O` as the compound, how does the activation read?
The activation was -27.5% (inactive).
